Measured values as given in PubChem BioAssay.
Results filed as inconclusive are left out. Active and inactive are the calls of the source.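 Rule for the calls, unless noted: active = normalized viability below 100% at a tested concentration; inactive = the rest.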

How the values were obtained:
[1] = growth inhibition of DIPG glioma cells, dose response, cell-based, SU-DIPG-XVII, MIPE5.0, CellTiter-Glo, qHTS (AID 1347060; cut-off not given, nearly all actives have AC50 up to about 26 µM;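 for AC50: cells exposed to compound for 48 hours before viability readout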); conditions: SU-DIPG-XVII viability, CellTiter-Glo ATP luminescence
[2] = growth inhibition of DIPG glioma cells, dose response, cell-based, SU-DIPG-XIII, MIPE4.0, CellTiter-Glo, qHTS (AID 1347061; cut-off not given, nearly all actives have AC50 up to about 37 µM;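 note: cells exposed to compound for 48 hours before readout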); conditions: SU-DIPG-XIII viability, CellTiter-Glo ATP luminescence
[3] = viability loss in pontine glioma line – cell-based, SU-DIPG-XXV, MIPE5.0, CellTiter-Glo, qHTS, dose response (AID 1347065; cut-off not given, nearly all actives have AC50 up to about 26 µM;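 note: cells exposed to compound for 48 hours before ATP readout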); conditions: CellTiter-Glo ATP luminescence
[4] = growth inhibition of DIPG glioma cells, dose response, cell-based, SU-DIPG-IV, MIPE4.0, CellTiter-Glo, qHTS (AID 1347063; cut-off not given, nearly all actives have AC50 up to about 30 µM;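 note: compound exposure lasted 48 hours before the viability readout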); conditions: SU-DIPG-IV viability, CellTiter-Glo ATP luminescence
[5] = JHH-DIPG-1 glioma cell viability, MIPE5.0 library, CellTiter-Glo luminescence, qHTS (AID 1347067; cut-off not given, nearly all actives have AC50 up to about 26 µM;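 note: cells exposed to compound for 48 hours before readout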); conditions: JHH-DIPG-1 glioma viability, CellTiter-Glo ATP luminescence
[6] = sensitizers of A549 cells to miR-34 induction, primary screen, imaging, A549 dox-inducible miR-34, nuclei and caspase counts (AID 1347080;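 active = compounds whose cell count with miR-34 switched on is under 0.7 times the count with it off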); conditions: A549 miR-34 inducible, Hoechst nuclei count, 48 h
[7] = modifiers of HSF1 nuclear foci, imaging, Selleck Cancer Library (AID 1347162; in the data active = plate-normalised HSF1 focus index below about 0.46); conditions: human cells, at 10 µM; SSMD: measured here: HSF1 foci SSMD mean; cell count: measured here: cell number; plate-normalised HSF1 focus index: stronger effect = lower value
[8] = survival rescue of mitochondrial mutant cells in low glucose, primary screen, MELAS cybrids, Rieske KO mouse fibroblasts, CellTiter-Glo (AID 1508586;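 active = mean z-score across replicates of 1.96 or higher in either the MELAS or the Rieske mutant cell line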;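 note: z relative to plate mean and SD of compound and empty wells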)
[9] = ovarian cancer cell viability with rucaparib, profiling panel, oncology-focused library, rucaparib conditional (AID 1508598); conditions: patient-derived ovarian cancer cells, CellTiter-Glo viability, 144 h, stronger effect = lower value
[10] = SU-DIPG-VI glioma cell viability, MIPE4.0 library, CellTiter-Glo luminescence, qHTS (AID 1347066; cut-off not given, nearly all actives have AC50 up to about 30 µM;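 note: cells exposed to compound for 48 hours before readout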); conditions: CellTiter-Glo ATP luminescence
[11] = SU-DIPG-XXV glioma cell viability, MIPE5.0 library, qHTS (AID 1347068; cut-off not given, nearly all actives have IC50 up to about 30 µM)
[12] = growth inhibition of DIPG glioma cells, dose response, cell-based, SU-DIPG-XIII, MIPE5.0, CellTiter-Glo, qHTS (AID 1347064; cut-off not given, nearly all actives have AC50 up to about 23 µM); conditions: SU-DIPG-XIII viability, CellTiter-Glo ATP luminescence
[13] = stronger effect = lower value, cell number ratio, induced over uninduced
[14] = measured here: relative caspase fold change +Dox/-Dox
[15] = measured here: total cells with miR-34 induction, stronger effect = lower value
[16] = measured here: total cells without miR-34 induction
[17] = MELAS cybrid survival, CellTiter-Glo 48 h, stronger effect = higher value
[18] = Rieske KO mouse fibroblast survival, CellTiter-Glo 72 h

COc1cc(C(C)C)c2c(c1)S(=O)(=O)N(COc1cc(=O)n3cccc(OCCN4CCCCC4)c3n1)C2=O
inactive: outcome [2]
active: AC50 [1] 23.5 µM | AC50 [3] 20.9 µM

Cc1cn(-c2cc(NC(=O)c3ccc(C)c(Nc4nccc(-c5cccnc5)n4)c3)cc(C(F)(F)F)c2)cn1
active: AC50 [1] 10.5 µM | AC50 [4] 8.33 µM | AC50 [3] 10.5 µM | AC50 [5] 11.8 µM | z-score [8, 17] 3.41 | viability ([9]; at 0.00488 µM, OCI-P5x cells, without rucaparib) 98.8% | viability ([9]; at 0.0195 µM, OCI-P5x cells, without rucaparib) 91.4% | viability ([9]; at 0.0781 µM, OCI-P5x cells, with rucaparib 20 µM, 100% = cells with rucaparib alone) 98.7% | viability ([9]; at 1.25 µM, OCI-P5x cells, with rucaparib 20 µM, 100% = cells with rucaparib alone) 97.7% | viability ([9]; at 1.25 µM, OCI-P5x cells, without rucaparib) 91.7% | viability ([9]; at 5 µM, OCI-P5x cells, with rucaparib 20 µM, 100% = cells with rucaparib alone) 68% | viability ([9]; at 5 µM, OCI-P5x cells, without rucaparib) 30.3%
0.723: SSMD [7]
inactive: outcome [2] | fold change [6, 13] 0.874 | plate-normalised HSF1 focus index [7] 1.05 | viability ([9]; at 0.000305 µM, OCI-C5x cells, with rucaparib 10 µM, 100% = cells with rucaparib alone) 106% | viability ([9]; at 0.000305 µM, OCI-C5x cells, without rucaparib) 116% | viability ([9]; at 0.000305 µM, OCI-P5x cells, with rucaparib 20 µM, 100% = cells with rucaparib alone) 103% | viability ([9]; at 0.000305 µM, OCI-P5x cells, without rucaparib) 105% | viability ([9]; at 0.00122 µM, OCI-C5x cells, with rucaparib 10 µM, 100% = cells with rucaparib alone) 108% | viability ([9]; at 0.00122 µM, OCI-C5x cells, without rucaparib) 117% | viability ([9]; at 0.00122 µM, OCI-P5x cells, with rucaparib 20 µM, 100% = cells with rucaparib alone) 100% | viability ([9]; at 0.00122 µM, OCI-P5x cells, without rucaparib) 101% | viability ([9]; at 0.00488 µM, OCI-C5x cells, with rucaparib 10 µM, 100% = cells with rucaparib alone) 109% | viability ([9]; at 0.00488 µM, OCI-C5x cells, without rucaparib) 116% | viability ([9]; at 0.00488 µM, OCI-P5x cells, with rucaparib 20 µM, 100% = cells with rucaparib alone) 103% | viability ([9]; at 0.0195 µM, OCI-C5x cells, with rucaparib 10 µM, 100% = cells with rucaparib alone) 105% | viability ([9]; at 0.0195 µM, OCI-C5x cells, without rucaparib) 127% | viability ([9]; at 0.0195 µM, OCI-P5x cells, with rucaparib 20 µM, 100% = cells with rucaparib alone) 102% | viability ([9]; at 0.0781 µM, OCI-C5x cells, with rucaparib 10 µM, 100% = cells with rucaparib alone) 117% | viability ([9]; at 0.0781 µM, OCI-C5x cells, without rucaparib) 116% | viability ([9]; at 0.0781 µM, OCI-P5x cells, without rucaparib) 104% | viability ([9]; at 0.313 µM, OCI-C5x cells, with rucaparib 10 µM, 100% = cells with rucaparib alone) 107% | viability ([9]; at 0.313 µM, OCI-C5x cells, without rucaparib) 118% | viability ([9]; at 0.313 µM, OCI-P5x cells, with rucaparib 20 µM, 100% = cells with rucaparib alone) 116% | viability ([9]; at 0.313 µM, OCI-P5x cells, without rucaparib) 103% | viability ([9]; at 1.25 µM, OCI-C5x cells, with rucaparib 10 µM, 100% = cells with rucaparib alone) 127% | viability ([9]; at 1.25 µM, OCI-C5x cells, without rucaparib) 117% | viability ([9]; at 5 µM, OCI-C5x cells, with rucaparib 10 µM, 100% = cells with rucaparib alone) 139% | viability ([9]; at 5 µM, OCI-C5x cells, without rucaparib) 116%
1440: cell count [6, 16]
0.941: fold change [6, 14]
-0.657: z-score [8, 18]
7680: cell count [7]
1260: cell count [6, 15]

CN[C@@H](C)C(=O)N[C@H]1CN(C(=O)CC(C)C)CC[C@H]2CC[C@@H](C(=O)NC(c3ccccc3)c3ccccc3)N2C1=O
inactive: outcome [1] | outcome [2] | outcome [3] | outcome [10] | outcome [5] | outcome [11] | plate-normalised HSF1 focus index [7] 1.1
7260: cell count [7]
2.71: SSMD [7]

CC1=C(C(=O)Nc2cc3cn[nH]c3cc2F)C(c2ccc(C(F)(F)F)cc2)CC(=O)N1 (configuration not stated)
0.78: fold change [6, 14]
inactive: outcome [1] | outcome [2] | outcome [4] | outcome [12] | outcome [5] | outcome [11] | fold change [6, 13] 1.03 | z-score [8, 17] -0.364
5210: cell count [6, 15]
5040: cell count [6, 16]
0.0194: z-score [8, 18]

COc1ccc(-c2oc3c(CC=C(C)C)c(OC4O[C@H](CO)[C@@H](O)[C@H](O)[C@H]4O)cc(O)c3c(=O)c2OC2O[C@@H](C)[C@H](O)[C@@H](O)[C@H]2O)cc1 (some centres not stated)
active: AC50 [4] 14.8 µM | AC50 [10] 14.8 µM
inactive: outcome [1] | outcome [2] | outcome [3] | outcome [5] | outcome [11]
